According to PubChem BioAssay (EPA / NIEHS):
Calls of active or inactive are those of the source. The calls were made as follows: active = hit-call score of the fitted dose curve at least 0.9, where 1 is the maximum; inactive = score below 0.9.

Experiments:
[1] = CCTE_Padilla_ZF_Score.Edema: CCTE's 144 Hour Post-fertilization zebrafish Assay Score for Edema Malformation, Padilla Lab (AID 2284406)
Method in brief: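 Edema scored at 6 dpf by two blinded observers under a stereo microscope, in single outbred wild-type larvae exposed from 6-8 hpf in sealed wells (Hanks', 26C, 14:10 h light) and chemical-free after a 5 dpf rinse.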

[2] = CCTE_Padilla_ZF_Score.Spine: CCTE's 144 Hour Post-fertilization zebrafish Assay Score for Spine Malformation, Padilla Lab (AID 2284407)
Method in brief: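 Spine malformation scored at 6 dpf by two independent blinded observers under stereomicroscope, after static sealed exposure from 6–8 hpf at 26C in Hanks' solution with rinse on 5 dpf. Positive-direction fit against DMSO control.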

[3] = CCTE_Padilla_ZF_Score.Swim_bladder: CCTE's 144 Hour Post-fertilization zebrafish Assay Score for Swim Bladder Malformation, Padilla Lab (AID 2284408)
Method in brief: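 Swim bladder inflation scored at 6 dpf by two blinded observers under a stereo microscope. Exposure ran from 6–8 hpf in sealed wells of 10% Hanks' at 26C, with rinsing at 5 dpf; DMSO served as baseline.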

[4] = CCTE_Padilla_ZF_Score.Position: CCTE's 144 Hour Post-fertilization zebrafish Assay Score for Position, Padilla Lab (AID 2284409)
Method in brief: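 Wild-type zebrafish embryos (with chorions) exposed singly from 6–8 hpf in sealed wells of Hanks' solution at 26C, rinsed at 5 dpf. At 6 dpf, blinded assessors scored abnormal water-column position by brightfield stereomicroscopy, relative to DMSO.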

[5] = CCTE_Padilla_ZF_Score.Living: CCTE's 144 Hour Post-fertilization zebrafish Assay Score for Viability, Padilla Lab (AID 2284410);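 also: larval death at 6 dpf judged by absent heartbeat or coagulation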
Method in brief: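 Mortality at 6 dpf, judged as absent heartbeat or coagulation by two blinded observers, after sealed static exposure beginning at 6–8 hpf at 26C. Larvae were rinsed free of chemical at 5 dpf, and activity was fitted relative to DMSO.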

[6] = CCTE_Padilla_ZF_Score.Tail: CCTE's 144 Hour Post-fertilization zebrafish Assay Score for Tail Malformation, Padilla Lab (AID 2284414)
Method in brief: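 Tail malformations were scored at 6 dpf by two blinded assessors under a stereo microscope. Chorionated embryos had been exposed from 6-8 hpf in sealed wells of 10% Hanks' at 26 C, then rinsed free of chemical at 5 dpf.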

[7] = CCTE_Padilla_ZF_Score.Blood_pooling: CCTE's 144 Hour Post-fertilization zebrafish Assay Score for Blood Pooling, Padilla Lab (AID 2284415)
Method in brief: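 Blood pooling was scored at 6 dpf under a stereo microscope by two blinded assessors, fitted upward against DMSO. Single embryos were dosed at 6–8 hpf in 10% Hanks', kept sealed at 26C (14:10 h cycle) and rinsed at 5 dpf.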

[8] = CCTE_Padilla_ZF_Score.Any: CCTE's 144 Hour Post-fertilization zebrafish Assay Score for Any Mortality or Malformation, Padilla Lab (AID 2284416)
Method in brief: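 Wild-type zebrafish embryos with chorions, one per well in 10% Hanks' from 6–8 hpf, dosed in sealed plates at 26 C, 14:10 h light:dark; rinsed at 5 dpf; blinded scoring at 6 dpf for death or malformation, versus DMSO.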

TTR (gene 7276) = experiment: CCTE_GLTED_hTTR_0.125uM: CCTE's human Transthyretin (hTTR) Inhibition Assay, with 0.125uM TTR, Great Lakes Toxicology and Ecology Division (GLTED) Lab (AID 2284431);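 also: hits lower the fluorescence signal relative to DMSO baseline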
Method in brief: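 Activity is defined as decreased ANSA fluorescence (ex 380, em 475) from human transthyretin, 0.125uM, following 2-hour chemical exposure in a cell-free setup, with DMSO as baseline.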

Measured: AC50

O=C(O)C(F)(F)C(F)(F)C(F)(F)C(F)(F)F
not listed: TTR (gene 7276)
inactive: all other assays above

C=C(C)C(=O)OCC(F)(F)C(F)(F)C(F)(F)F
not listed: [2] | TTR (gene 7276)
inactive: all other assays above

O=C(O)C=C(C(F)(F)F)C(F)(F)F
not listed: TTR (gene 7276)
inactive: all other assays above

FC(F)(F)C(F)(F)C(F)(F)C(F)(F)C(F)(F)C(F)(F)C(F)(F)C(F)(F)F
not listed: [2] | TTR (gene 7276)
inactive: all other assays above

OCCCC(F)(F)C(F)(F)C(F)(F)F
not listed: [2] | TTR (gene 7276)
inactive: all other assays above

OCC(F)(F)C(F)(F)C(F)(F)C(F)F
not listed: [2] | TTR (gene 7276)
inactive: all other assays above

O=S(=O)(OCC(F)F)C(F)(F)F
not listed: [2] | TTR (gene 7276)
inactive: all other assays above

O=S(=O)(OCCOC(F)(F)F)C(F)(F)F
not listed: [2] | TTR (gene 7276)
inactive: all other assays above

FC(F)(Br)C(F)(F)C(F)(F)C(F)(F)C(F)(F)C(F)(F)Br
not listed: [2] | TTR (gene 7276)
inactive: all other assays above

OCC(F)(F)C(F)(F)C(F)(F)C(F)(F)C(F)(F)C(F)F
not listed: [2] | TTR (gene 7276)
inactive: all other assays above

CCCCC(CC)COP(=O)(O)OCC(CC)CCCC (stereo not drawn)
active: TTR (gene 7276) 5.44 µM

CCO[Si](CCC(F)(F)C(F)(F)C(F)(F)C(F)(F)C(F)(F)C(F)(F)F)(OCC)OCC
not listed: [2] | TTR (gene 7276)
inactive: all other assays above

CCCCCCCCC(F)(F)C(F)(F)C(F)(F)C(F)(F)C(F)(F)C(F)(F)F
not listed: [2] | TTR (gene 7276)
inactive: all other assays above

C=CC(F)(F)C(F)(F)C(F)(F)C(F)(F)C(F)(F)C(F)(F)C(F)(F)C(F)(F)F
not listed: [2] | TTR (gene 7276)
inactive: all other assays above

Cc1ccc(S(=O)(=O)OCC(F)(F)C(F)(F)C(F)(F)C(F)(F)C(F)(F)C(F)F)cc1
active: [3] 9.81 µM | [8] 22.9 µM
not listed: [2] | TTR (gene 7276)
inactive: all other assays above

C=CC(=O)OCC(F)(F)C(F)(F)C(F)(F)C(F)(F)C(F)(F)C(F)(F)C(F)(F)F
not listed: [2] | TTR (gene 7276)
inactive: all other assays above

C=C(C)C(=O)OCC(F)(F)C(F)(F)C(F)(F)C(F)(F)C(F)(F)C(F)(F)C(F)(F)F
not listed: [2] | TTR (gene 7276)
inactive: all other assays above

O=C(O)C(F)(F)C(F)(F)OC(F)(F)F
not listed: [2] | TTR (gene 7276)
inactive: all other assays above

OCC(F)(F)C(F)(F)C(F)(F)F
not listed: [2] | TTR (gene 7276)
inactive: all other assays above

O=C(Cl)C(F)(F)C(F)(F)C(F)(F)C(F)(F)C(F)(F)C(F)(F)C(F)(F)C(F)(F)F
active: [1] 10 µM | [8] 29.4 µM
not listed: [2] | TTR (gene 7276)
inactive: all other assays above

CC(Cc1ccc(O)c(O)c1)C(C)Cc1ccc(O)c(O)c1 (stereo not drawn)
active: TTR (gene 7276) 0.0909 µM

O=C(O)C(F)(F)C(F)(F)C(F)(F)C(F)(F)C(F)(F)C(F)(F)C(F)(F)C(F)(F)C(F)(F)C(F)(F)C(F)(F)C(F)(F)C(F)(F)F
not listed: [2] | TTR (gene 7276)
inactive: all other assays above

FC(F)(F)C(F)(F)C(F)(F)C(F)(F)C(F)(F)CCI
inactive: [4] | [5] | [6] | [7]
active: [1] 30.4 µM | [3] 30.4 µM | [8] 31.9 µM

c1ccc(B(c2ccccc2)c2ccccc2)cc1
active: TTR (gene 7276) 1.6 µM

O=C(O)C(F)(F)C(F)(F)C(F)(F)C(F)(F)C(F)(F)C(F)(F)C(F)(F)C(F)(F)C(F)(F)C(F)F
inactive: [3] | [4] | [6] | [7]
active: [1] 14.9 µM | [5] 17.5 µM | [8] 15 µM

Cc1ccc(S(=O)(=O)NCl)cc1
active: TTR (gene 7276) 44.5 µM

O=C(O)C(F)(F)C(F)(F)C(F)(F)C(F)(F)C(F)(F)C(F)(F)C(F)(F)C(F)(F)Cl
inactive: [6] | [7]
active: [1] 36.6 µM | [3] 9.95 µM | [4] 70.4 µM | [5] 35.5 µM | [8] 10 µM

FC(F)(F)C(F)(F)C(F)(F)C(F)(F)C(F)(F)C(F)(F)CCS
not listed: [2] | TTR (gene 7276)
inactive: all other assays above

O=C(O)C(F)(OC(F)(F)C(F)(OC(F)(F)C(F)(F)C(F)(F)F)C(F)(F)F)C(F)(F)F (stereo not drawn)
not listed: [2] | TTR (gene 7276)
inactive: all other assays above

CC(C)(C)C(=O)CC(=O)C(F)(F)C(F)(F)C(F)(F)F
inactive: [6] | [7]
active: [1] 27.5 µM | [3] 27 µM | [4] 29 µM | [5] 32.8 µM | [8] 26.6 µM
